± gives the standard deviation.
How the values were obtained:
Conditions in all cases: modulator concentration 10 µM
[1] = system: RAW-Dual (murine macrophage reporter line); test: NF-kB reporter (SEAP) activity fold change vs agonist alone; higher = enhanced NF-kB activity
Summary of the method: (§1)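 RAW-Dual murine macrophage reporter cells were plated at 50 000 per well in 384-well plates, pin-transferred compound to 10 μM final, and pre-incubated for 1 hour at 37 °C before a PRR agonist was added and the cells incubated overnight. NF-κB activity was read from supernatant SEAP with QUANTI-Blue at 620 nm absorbance, and IRF activity from Lucia luciferase with QUANTI-Luc by luminescence. Each signal was expressed as fold change by dividing by the mean agonist-only control on the same plate. Two replicate plates were averaged, with errors obtained by propagation.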

[2] = system: RAW-Dual (murine macrophage reporter line); test: IRF reporter (Lucia luciferase) activity fold change vs agonist alone; higher = enhanced IRF activity
Summary of the method: as §1

[3] = system: RAW-Dual (murine macrophage reporter line); test: viability score (confluency relative to resting cells, overnight) (fraction); higher = more viable, active = viable (0.7 or more)
Summary of the method: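 RAW-Dual macrophages in 384-well plates were exposed overnight to compound at 10 μM final. Confluency was imaged with IncuCyte, and two confluency masks were generated with IncuCyte software over all imaged wells. The viability score is confluency expressed relative to resting cells. Compounds were called viable if both masks exceeded 70% of resting cells.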

[4] = agonist: CpG ODN 1826 0.5 ug/mL

| Structure (SMILES) | NF-kB reporter [1, 4] | NF-kB reporter ([1]; agonist: LPS 0.1 ug/mL) | NF-kB reporter ([1]; agonist: MPLA […]) | IRF reporter ([2]; agonist: 3'3'-cGAMP 10 ug/mL) | IRF reporter ([2]; agonist: LPS 0.1 ug/mL) | IRF reporter ([2]; agonist: MPLA […]) | viability score [3] |
| --- | --- | --- | --- | --- | --- | --- | --- |
| O=S(=O)(NC1CC1)c1cnn(-c2ccccc2)c1 | 0.903 ± 0.048 | 0.908 ± 0.073 | 1.08 ± 0.079 | 1.07 ± 0.062 | 1.3 ± 0.3 | 1.52 ± 0.57 | 0.964 (active) |
| CN(C)CC(c1ccc(O)cc1)C1(O)CCCCC1 (centres undefined) | 0.971 ± 0.16 | 1.07 ± 0.26 | 0.893 ± 0.054 | 0.897 ± 0.045 | 1.44 ± 0.32 | 1.17 ± 0.092 | 0.992 (active) |
| CCN(CC)c1ccc(C=NNc2cc(N3CCOCC3)nc(N3CCOCC3)n2)cc1 | 0.894 ± 0.096 | 1.03 ± 0.11 | 0.994 ± 0.1 | 0.458 ± 0.07 | 1.28 ± 0.23 | 1.25 ± 0.17 | 0.994 (active) |
| CCc1ccccc1Nc1nc(-c2sc(NC(C)=O)nc2C)cs1 | 0.65 ± 0.1 | 0.555 ± 0.052 | 0.582 ± 0.048 | 0.778 ± 0.028 | 1.3 ± 0.3 | 1.42 ± 0.26 | 0.536 (inactive) |
| CC(=O)OC1=C(O)C=CC2C(C)=CC(=O)OC12 (centres undefined) | 0.954 ± 0.12 | 0.823 ± 0.079 | 1.04 ± 0.1 | 0.986 ± 0.034 | 1.3 ± 0.19 | 1.47 ± 0.3 | 1.01 (active) |
| O=C(CSc1ccc2nc(-c3ccccc3)cn2n1)Nc1ccc(Br)cc1 | 0.931 ± 0.2 | 0.957 ± 0.077 | 0.995 ± 0.15 | 0.624 ± 0.017 | 1.21 ± 0.25 | 1.31 ± 0.23 | 0.988 (active) |
| CC(=O)N1CCC(C(=O)NC(Cn2nccn2)c2ccccc2)CC1 (centres undefined) | 0.87 ± 0.05 | 1.06 ± 0.09 | 1.05 ± 0.082 | 1.04 ± 0.051 | 1.34 ± 0.25 | 1.56 ± 0.46 | 0.935 (active) |
| CN(C)C1C(O)=C(C(N)=O)C(=O)C2(O)C(O)=C3C(=O)c4c(O)ccc(Cl)c4C(O)C3CC12.Cl (centres undefined) | 1.37 ± 0.35 | 1.1 ± 0.067 | 1.01 ± 0.067 | 0.894 ± 0.038 | 1.19 ± 0.14 | 1.08 ± 0.15 | 0.991 (active) |
| O=Cc1cn(CCOc2ccc(Cl)cc2)c2ccccc12 | 1.45 ± 0.12 | 0.883 ± 0.07 | 1.62 ± 0.06 | 0.685 ± 0.057 | 0.773 ± 0.081 | 0.613 ± 0.12 | 0.93 (active) |
| Br.O=S(=O)(c1ccc(-c2csc(Nc3ccc(Br)cc3)n2)cc1)N1CCCC1 | 0.814 ± 0.063 | 1.08 ± 0.099 | 0.858 ± 0.065 | 1.03 ± 0.034 | 1.37 ± 0.1 | 1.2 ± 0.16 | 1.01 (active) |
| N[C@@H](Cc1cc(I)c(Oc2cc(I)c(O)c(I)c2)c(I)c1)C(=O)O | 0.496 ± 0.045 | 0.804 ± 0.069 | 0.908 ± 0.19 | 0.572 ± 0.044 | 1.15 ± 0.2 | 1.23 ± 0.31 | 1.03 (active) |
| COc1ccc(C2N3CC4(C)CN2CC(C)(C3)C4O)cc1 (centres undefined) | 0.816 ± 0.067 | 0.949 ± 0.046 | 0.966 ± 0.1 | 0.995 ± 0.055 | 1.49 ± 0.086 | 1.66 ± 0.15 | 1.01 (active) |
| Cc1ccc(C(=O)NC(=Cc2ccccc2)C(=O)NCCCn2ccnc2)cc1 | 0.949 ± 0.077 | 1.03 ± 0.069 | 0.907 ± 0.083 | 1.01 ± 0.045 | 1.45 ± 0.25 | 1.12 ± 0.074 | 1.01 (active) |
| Cc1cc2nc3sc(=Cc4ccccc4OCc4ccc(Cl)cc4Cl)c(=O)n3c2cc1C | 0.975 ± 0.088 | 1.07 ± 0.069 | 0.962 ± 0.072 | 0.99 ± 0.034 | 1.47 ± 0.18 | 1.14 ± 0.12 | 0.999 (active) |
| CCOC(=O)c1c(N)sc(C(=O)N2CCCC(C(N)=O)C2)c1C (centres undefined) | 0.442 ± 0.15 | 0.873 ± 0.095 | 0.356 ± 0.17 | 0.982 ± 0.039 | 2.11 ± 0.89 | 1.79 ± 0.39 | 0.932 (active) |
| Cl.O=C(c1ccc(OCCN2CCCCC2)cc1)c1c(-c2ccc(O)cc2)sc2cc(O)ccc12 | 0.106 ± 0.015 | 1.14 ± 0.27 | 2.12 ± 0.12 | 0.55 ± 0.023 | 0.901 ± 0.24 | 1.5 ± 0.18 | 0.254 (inactive) |
| COCCCNC(=O)CSc1ccc(Cl)cc1 | 1.07 ± 0.17 | 0.974 ± 0.11 | 0.952 ± 0.13 | 0.889 ± 0.063 | 1.12 ± 0.28 | 1.1 ± 0.13 | 1 (active) |
| Cc1ccc(NC(Nc2ccc(C)cc2)=C(C(Cl)=C(Cl)Cl)[N+](=O)[O-])cc1 | 1.01 ± 0.17 | 0.881 ± 0.07 | 1.18 ± 0.36 | 0.264 ± 0.01 | 1.29 ± 0.14 | 1.33 ± 0.16 | 0.998 (active) |
| COc1ccc(-c2csc(NC(=O)C3CC3)n2)cc1 | 1.1 ± 0.064 | 0.958 ± 0.078 | 1.05 ± 0.032 | 0.876 ± 0.032 | 1.05 ± 0.08 | 1.13 ± 0.26 | 0.988 (active) |
| Oc1ccc(-c2cnc(-c3ccc(O)cc3)nc2)cc1 | 0.924 ± 0.22 | 0.965 ± 0.091 | 1.42 ± 0.1 | 0.347 ± 0.017 | 0.555 ± 0.08 | 0.591 ± 0.16 | 0.927 (active) |
| COc1cc(C2C(C(=O)c3ccccc3)=C(O)C(=O)N2c2cccnc2)ccc1O (centres undefined) | 0.915 ± 0.14 | 0.595 ± 0.13 | 0.582 ± 0.1 | 0.758 ± 0.068 | 0.849 ± 0.074 | 0.785 ± 0.13 | 0.97 (active) |
| C[C@@H]1CCN(C(=O)CC#N)C[C@@H]1N(C)c1ncnc2[nH]ccc12 | 1.14 ± 0.15 | 0.694 ± 0.24 | 0.824 ± 0.064 | 0.337 ± 0.022 | 0.473 ± 0.098 | 0.654 ± 0.082 | 0.992 (active) |
| CCn1nccc1C(=O)N1CCN(S(C)(=O)=O)CC1 | 1.02 ± 0.066 | 0.929 ± 0.092 | 0.991 ± 0.028 | 1.01 ± 0.069 | 0.994 ± 0.061 | 0.847 ± 0.13 | 1 (active) |
| CCOC(=O)[C@H](CCc1ccccc1)N[C@@H](C)C(=O)N1CCC[C@H]1C(=O)O.O=C(O)/C=C\C(=O)O | 1.05 ± 0.09 | 1.01 ± 0.11 | 1 ± 0.054 | 1.01 ± 0.085 | 0.916 ± 0.04 | 0.868 ± 0.2 | 1 (active) |
| Cc1cccc(C(=O)Nc2cccc([N+](=O)[O-])c2C)c1 | 1.1 ± 0.067 | 1 ± 0.062 | 0.86 ± 0.095 | 0.964 ± 0.04 | 1.33 ± 0.15 | 1.12 ± 0.099 | 0.992 (active) |
| CN(C)CCS(=O)c1ccccc1 (centres undefined) | 0.955 ± 0.08 | 0.907 ± 0.071 | 1.16 ± 0.21 | 0.983 ± 0.038 | 1.32 ± 0.23 | 1.39 ± 0.27 | 1.04 (active) |
| O=C(COC(=O)c1ccc2ccccc2n1)c1ccc(Br)cc1 | 0.988 ± 0.16 | 1.05 ± 0.11 | 1.06 ± 0.14 | 0.972 ± 0.033 | 1.29 ± 0.25 | 1.42 ± 0.26 | 1 (active) |

From the supplement of paper PMC10646978
